The structures appear in SMILES notation. Inconclusive results are not listed. Entries that show only a call come without a potency. Unmarked numbers belong to inactive results. The source made the active and inactive calls. Calls come from the whole dose curve; as a rule, active = well fitted cell-killing curve with a large enough effect in the repeat runs; inconclusive = weak or mixed curves, or effect the other way; inactive = no such curve, though single readings can be large or run the other way.

The values that follow come from PubChem BioAssay (Tox21).
Potency is the fitted concentration of half-maximal effect.

The nature of the test: qHTS assay to identify small molecule antagonists of the sonic hedgehog signaling (Shh) pathway - cell viability counter screen (AID 1259367). Note: nearly all actives have a fitted effect of over 55% in size. The conditions noted are these: NIH/3T3 Gli1-Luc viability, CellTiter-Fluor, 24 h; series mostly up to 92.4 µM. An excerpt:
National Center for Advancing Translational Sciences [NCATS]
NIH Chemical Genomics Center [NCGC]
U.S. Environmental Protection Agency [EPA]
National Institutes of Environmental Health Sciences [NIEHS]
National Toxicology Program [NTP]
U.S. Food and Drug Administration [FDA]
The sonic hedgehog (Shh) pathway is essential for normal embryonic development. Dysregulation of the Shh pathway can cause severe developmental defects in organs. Therefore chemicals that interfere with the pathway are potential developmental toxicants. A cell line designated 3T3Gli1-Luc (DMB/OARSA/CFSAN/FDA, Laurel, MD), a NIH/3T3 derived clone containing stably integrated Gli1-Luc reporter is used to detect chemical interference of the Shh pathway, by changes in the expression of the firefly Luc gene under the control of the Gli1 transcriptional response element. This cell line was used to screen Tox21 libraries for identifying and prioritizing the potential developmental toxicants that interfere Shh pathway. Conditioned medium-stimulated mode was used to screen for chemicals inhibiting Shh signaling. The cytotoxicity of the compounds was tested in parallel by measuring the cell viability using CellTiter-Fluor assay system (Promega, Madison, WI) in the same wells.
Tox21 Assay Protocol Summary:
3T3 Gli1-Luc cells were dispensed at 2,000 per well in 5uL of culture medium into white solid bottom 1536-well plates (Greiner Bio-One, Monroe, NC) using a Multidrop Combi (Thermo Scientific, Waltham, MA) dispenser. The assay plates were incubated at 37 C and 5% CO2 for 4hr, and then 23nL of compounds dissolved in DMSO and positive control were transferred using a Pintool station (Wako, San Diego, CA). The compound transfer was followed by the addition of 1ul conditioned medium or assay buffer using two separate tips of Flying Reagent Dispenser (FRD, Aurora Discovery, San Diego, CA). The assay plates were incubated at 37C and 5% CO2 for 24hr. For viability read, after 23hr of compound treatment, 1uL of CellTiter-Fluor reagent (Promega Corporation, Madison, WI) was added to each well of the assay plates using Flying Reagent Dispenser (FRD, Aurora Discovery, San Diego, CA) and incubated the assay plates at 37C for 1hr. The fluorescence signal was quantified using a ViewLux plate reader (Perkin Elmer, Shelton, CT).
For `OP(O)c1ccccc1`, the Potency result was “inactive”.
For the compound `CCCOC(=O)c1cncn1C(C)c1ccccc1` (stereo not given), the Potency result was “inactive”.
The same measure, in the same setting: the value for `NC(=O)CS(=O)C(c1ccccc1)c1ccccc1` (stereo not given) was “inactive”.
Still for that read-out and setting: the value for `c1cncc([C@@H]2CCCCN2)c1` was “inactive”; that for `CC(C)(O)C(Cl)(Cl)Cl` was “inactive”; that for `C/C=C/CC#N` was “inactive”.
With `N[C@@H]1C[C@H]1c1ccccc1`, the Potency entry is “inactive”.
As for `CC(O)CCl` (stereo not given), the Potency result is “inactive”.
For the compound `CC(=O)OCC1=C(C(=O)O)N2C(=O)[C@@H](N)[C@H]2SC1`, the viability change, negative = cytotoxic was 0.909% [at 19 µM].
As for `Clc1nc(Cl)nc(Nc2ccccc2Cl)n1`, the Potency entry is “inactive”.
The same measure, in the same setting: the value for `Cl/C=C/CCl` was “inactive”.
On the same count and under the same terms, the same measure for `CNC(=O)O/N=C(/CSC)C(C)(C)C`: “inactive”; for `CCc1cc(OC)c(C[C@H](C)N)cc1OC`: “inactive”.
Still for that read-out and setting: the same measure for `CCC1(c2ccccc2)C(=O)N(COC)C(=O)N(COC)C1=O`: “inactive”.
In the case of `CS(=O)(=O)c1ccc(C(=O)C2C(=O)CCCC2=O)c(Cl)c1COCC(F)(F)F`, the Potency entry was “inactive”.
Turning to `O=C1CCCCC1Cl` (stereo not given), the Potency result is “inactive”.
`N=C(N)[Se]`: the Potency result was “inactive”.
Same read-out and setting: the value for `CC(C)N(Cc1ccccc1)C(=O)C(C)(C)C` was “inactive”; that for `CCC(CC)(CNC(=O)CCCO)c1cccc(OC)c1` was “inactive”; that for `CCOC(=O)N(C)N=O` was “inactive”.
Same read-out and setting: the value for `CN1COCN(Cc2cnc(Cl)s2)/C1=N\[N+](=O)[O-]` was “inactive”.
On to `CCCCCCC(=O)CCCCCC/C=C/C[C@@H](O)[C@H](O)[C@@](N)(CO)C(=O)O`, for which the viability change, negative = cytotoxic was -0.502% [at 19 µM].
On to `COc1cc(CCN)cc(OC)c1OC`, for which the Potency entry was “inactive”.
For `N#CC(Br)(Br)C(N)=O`, the Potency is 54.5 µM (active).
`CN(CCO)CCO`: the Potency result was “inactive”.
Still for that read-out and setting: the same measure for `CC(Cc1ccccc1)NCCCCl` (stereo not given): “inactive”; for `CC(C)(N)Cc1ccccc1Cl`: “inactive”; for `CCOC1Oc2ccc(OS(C)(=O)=O)cc2C1(C)C` (stereo not given): “inactive”.
Still for that read-out and setting: the same measure for `COc1ccc(C=O)cc1O`: “inactive”; for `CCCC(C)C1(CC)C(=O)N=C(S)NC1=O` (stereo not given): “inactive”.
On the same count and under the same terms, the same measure for `CN(C)CCc1c[nH]c2cccc(OP(=O)(O)O)c12`: “inactive”; for `CCCCS(=O)(=O)Cl`: “inactive”; for `CON(C)C(=O)Nc1ccc(Br)cc1`: “inactive”.
Turning to `CCCCCCCC(=O)Cl`, the Potency result is “inactive”.
Consider `Clc1cc2c(cc1Cl)Oc1cc(Cl)c(Cl)cc1O2`, for which the viability change, negative = cytotoxic was 1.51% [at 0.349 µM].
As for `O=c1[nH]c2ccccc2n1C1CCNCC1`, the Potency entry was “inactive”.
Regarding `Cc1cc(OC(=O)N(C)C)nn1C(=O)N(C)C`, the Potency entry is “inactive”.
On the same count and under the same terms, the same measure for `CCOC(=O)Nc1cccc(OC(=O)Nc2ccccc2)c1`: “inactive”.
With `C=CCCC#N`, the Potency result is “inactive”.
In the case of `CCNP(=S)(OC)O/C(C)=C/C(=O)OC(C)C` (stereo not given), the Potency entry was “inactive”.
